Data on 19 molecules can be found in PubChem BioAssay (EPA / NIEHS).

For test [1], the target named is Nuclear respiratory factor 1 (Homo sapiens) (UniProt Q16656). Kind of test: ATG_NRF1_CIS: Attagene CIS-FACTORIAL HepG2 Assay for human Nuclear Respiratory Factor 1 (NRF1) Orphan Gene (AID 2282987). Particulars: HepG2 NRF1 cis-element reporter, Attagene multiplex; actives raise or lower the signal. The method in brief: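 Reporter mRNA induction or loss in HepG2 cells after 24 h dosing; cis-regulated reporter constructs report endogenous transcription-factor activity. Quantified by RT-PCR/capillary electrophoresis fluorescence, DMSO-referenced.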

A short description of test [2]: ATG_NFI_CIS: Attagene CIS-FACTORIAL HepG2 Assay for human Nuclear Factor I (NFI) (AID 2282989). Particulars: HepG2 cis-regulatory reporter, NFI response element transcription; actives raise or lower the signal. In outline: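 Cells: human liver HepG2, transiently transfected with promoter-regulated reporter transcription units. Exposure 24 h. Detection: fluorescent RT-PCR products separated by capillary electrophoresis, normalised to DMSO negative control.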

Test [3] deals with Myc proto-oncogene protein (Homo sapiens) (UniProt P01106). Kind of test: ATG_Myc_CIS: Attagene CIS-FACTORIAL HepG2 Assay for human Myelocytomatosis (Myc) Proto-Oncogene Transcription Factor (AID 2282990). Particulars: HepG2, Attagene cis-reporter transcription factor activity; actives raise or lower the signal. The method in brief: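 Transiently transfected HepG2 cells bearing cis-promoter reporter units for endogenous transcription factors; 24 h exposure. Reporter mRNA measured by RT-PCR, 6-FAM primer extension, HpaI cut and capillary electrophoresis; bidirectional fit relative to DMSO.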

Test [4] is described as follows: ATG_NRF2_ARE_CIS: Attagene CIS-FACTORIAL HepG2 Assay for human Nuclear Factor Erythroid 2 Related Factor 2 (NFR2) response to Antioxidant Response Elements (ARE) (AID 2282992).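 For AC50: reporter mRNA level measured by RT-PCR and capillary electrophoresis fluorescence.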 Particulars: HepG2 Attagene ARE/NRF2 reporter, transcription factor activity; actives raise or lower the signal. In outline: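 Multiplexed reporter mRNA profiling in HepG2 after a 24 h chemical exposure. Curves fitted in both directions relative to DMSO negative control.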

The nature of test [5]: ATG_Oct_MLP_CIS: Attagene CIS-FACTORIAL HepG2 Assay for human Octamer-Binding Transcription Factor (Oct) (AID 2282993). Particulars: HepG2 Attagene cis-factorial Oct reporter, mRNA; actives raise or lower the signal. The method in brief:
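HepG2, transient MRTU transfection, cis promoter elements; 24 h dosing; RT-PCR/CE fluorescence read-out of reporter mRNA; fit both directions vs DMSO.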

For test [6], the target named is Cellular tumor antigen p53 (Homo sapiens) (UniProt P04637). Kind of test: ATG_p53_CIS: Attagene CIS-FACTORIAL HepG2 Assay for human p53 Transcription Factor (AID 2282994). Particulars: HepG2 p53 cis-element reporter, Attagene mRNA; actives raise or lower the signal. The method in brief:
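Multiplexed reporter mRNA assay in human HepG2 liver cells; cis-regulated units report endogenous factor activity. Values come from bidirectional curve fitting against DMSO negative control after 24 h treatment.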

Test [7] can be described thus: BSK_3C_TissueFactor: BioMAP Diversity Plus: 3C Assay for Tissue Factor Biomarker Activity (AID 2282997). Particulars: BioMAP 3C HUVEC, tissue factor biomarker readout; actives raise or lower the signal. The method in brief:
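Values derive from bidirectional curve fitting against DMSO of Tissue Factor ELISA signals, taken 24 h after dosing primary human umbilical vein endothelial cells.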

A short description of test [8]: BSK_3C_uPAR: BioMAP Diversity Plus: 3C Assay for Urokinase-type plasminogen activator receptor (uPAR) Biomarker Activity (AID 2282998). Particulars: BioMAP 3C HUVEC, uPAR biomarker ELISA; actives raise or lower the signal. In outline: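 A multiplexed primary-cell system built on human umbilical vein endothelium was used, with chemical present for 24 h before reading. Cell-surface uPAR was detected by ELISA; signal change in either direction counted against DMSO.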
For orientation: An ELISA detects its analyte on a solid surface through an enzyme-linked reagent.

A short description of test [9]: BSK_3C_VCAM1: BioMAP Diversity Plus: 3C Assay for Vascular cell adhesion molecule 1 (VCAM1) Biomarker Activity (AID 2282999). Particulars: BioMAP 3C HUVEC, VCAM1 ELISA, cytokine-stimulated; actives raise or lower the signal. The method in brief: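 Human umbilical vein endothelial cells (3C system), biomarker read by ELISA 24 h after dosing; bidirectional fit against DMSO baseline. Cytotoxicity tracked by SRB total-protein staining in parallel cultures at biomarker time.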

Test [10] is described as follows: ATG_NF_kB_CIS: Attagene CIS-FACTORIAL HepG2 Assay for human Nuclear Factor Kappa B (NF-kB) (AID 2282991). Particulars: HepG2 Attagene cis-factorial NF-kB reporter mRNA; actives raise or lower the signal. The method in brief:
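DMSO served as negative control and baseline for bidirectional curve fitting. Transiently transfected HepG2 cells were dosed for 24 h, then reporter transcripts were measured by RT-PCR with capillary electrophoresis detection.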

The source holds several records for some structures; these can differ, active in one and inactive in another. Active and inactive are the calls of the source. Rule for the calls: active = hit-call score of the fitted dose curve at least 0.9, where 1 is the maximum; inactive = score below 0.9.

Sequence of Nuclear respiratory factor 1 (Homo sapiens) (Q16656 whole entry, looked up): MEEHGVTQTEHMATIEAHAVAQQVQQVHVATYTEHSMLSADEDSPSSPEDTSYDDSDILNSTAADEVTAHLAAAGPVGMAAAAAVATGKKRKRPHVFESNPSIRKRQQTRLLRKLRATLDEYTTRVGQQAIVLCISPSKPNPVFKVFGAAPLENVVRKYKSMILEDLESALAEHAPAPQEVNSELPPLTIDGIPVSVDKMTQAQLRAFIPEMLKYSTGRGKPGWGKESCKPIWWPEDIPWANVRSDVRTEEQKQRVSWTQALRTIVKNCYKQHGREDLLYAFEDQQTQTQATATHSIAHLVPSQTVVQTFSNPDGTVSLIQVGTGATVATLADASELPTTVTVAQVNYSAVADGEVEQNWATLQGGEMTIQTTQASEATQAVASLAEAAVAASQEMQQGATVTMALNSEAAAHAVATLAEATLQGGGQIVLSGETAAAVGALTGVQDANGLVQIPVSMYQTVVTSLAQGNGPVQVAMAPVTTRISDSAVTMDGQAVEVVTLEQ
Sequence of Myc proto-oncogene protein (Homo sapiens) (P01106 whole entry, looked up): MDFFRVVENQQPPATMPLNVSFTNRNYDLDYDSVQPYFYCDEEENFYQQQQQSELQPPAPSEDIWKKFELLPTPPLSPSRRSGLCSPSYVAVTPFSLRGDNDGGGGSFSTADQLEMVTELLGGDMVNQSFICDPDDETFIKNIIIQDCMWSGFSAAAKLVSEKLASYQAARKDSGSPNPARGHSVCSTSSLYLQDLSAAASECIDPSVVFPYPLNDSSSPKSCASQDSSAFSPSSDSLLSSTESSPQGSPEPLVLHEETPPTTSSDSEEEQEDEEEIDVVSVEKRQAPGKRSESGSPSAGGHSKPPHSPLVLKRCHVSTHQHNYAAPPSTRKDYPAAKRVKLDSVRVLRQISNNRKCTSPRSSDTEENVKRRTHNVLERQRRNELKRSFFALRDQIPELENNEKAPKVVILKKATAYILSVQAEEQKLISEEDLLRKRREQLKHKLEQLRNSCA
Sequence of Cellular tumor antigen p53 (Homo sapiens) (P04637 whole entry, looked up): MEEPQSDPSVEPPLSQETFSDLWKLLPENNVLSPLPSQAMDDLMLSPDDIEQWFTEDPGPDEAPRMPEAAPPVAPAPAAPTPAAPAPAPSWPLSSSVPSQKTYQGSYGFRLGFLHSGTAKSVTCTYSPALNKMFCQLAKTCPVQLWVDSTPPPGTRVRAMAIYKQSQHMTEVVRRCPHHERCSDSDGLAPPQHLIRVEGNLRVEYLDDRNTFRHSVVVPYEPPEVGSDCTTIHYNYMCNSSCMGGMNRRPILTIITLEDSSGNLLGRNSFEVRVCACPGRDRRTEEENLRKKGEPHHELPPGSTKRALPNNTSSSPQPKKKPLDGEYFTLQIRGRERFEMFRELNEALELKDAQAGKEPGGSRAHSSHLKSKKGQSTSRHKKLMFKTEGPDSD

In the case of `CCOCCOC(C)=O`, the molecule was classed as inactive in test [1], in test [2], in test [3], in test [4], in test [5] and in test [6]. The outcome in [7], in test [8] and in [9] was inactive.

As to `OCC(O)CO`, the molecule was called inactive in test [1], in [2], in [3], in [4], in test [5] and in [6].

As usually defined, the AC50 is the midpoint of the concentration-response curve, whichever way the signal moves. Regarding `CCCCCCCCCc1ccc(O)cc1`, the concentration at half-maximal activity (AC50) was 174 µM (active) in [1]; 69 µM (active) in test [3]; 16.1 µM (active) in test [7]; 15.5 µM (active) in test [8]; 13.8 µM (active) in [9]. Also, the result in test [1], in test [2], in test [3], in [5] and in test [6] was inactive.

On to `CCCCCCCCCC[N+](C)(C)CCCCCCCCCC`, for which the concentration at half-maximal activity (AC50) is 100 µM (active) in test [1]; 7.82 µM (active) in test [3]; 3.63 µM (active) in [4]; 3.99 µM (active) in [5]; 100 µM (active) in test [6]; 4.21 µM (active) in [7]. Further, the results for the half-maximal activity concentration (AC50) in [8] and in [9] were 2.43 µM (active) and 6.12 µM (active), respectively. Also, the molecule was called inactive in test [2] and in test [10].

Regarding `Clc1ccc(Cl)cc1`, the result in test [1], in test [2], in test [3], in test [5], in [6] and in [7] was inactive. Further, the result in test [8] and in test [9] was inactive.

For the molecule `ClC1=C(Cl)[C@]2(Cl)[C@@H]3[C@H]4C[C@H]([C@@H]5O[C@H]45)[C@@H]3[C@@]1(Cl)C2(Cl)Cl`, the call in test [1], in [2], in test [3], in [5], in test [6] and in test [7] was inactive. Besides, the outcome in test [8] and in test [9] was inactive.

Take `CCC(C)(CC)c1cc(NC(=O)c2c(OC)cccc2OC)on1`: the call in test [1], in test [2], in test [3], in test [7], in test [8] and in [9] was inactive. Also, the concentration at half-maximal activity (AC50) in test [5] was 1.64 µM (active).

Take `N#Cc1ccc(N(CC(N)=O)CC(F)(F)F)cc1C(F)(F)F`: the outcome in [1], in [2], in test [3], in test [5], in test [6] and in [7] was inactive. Further, the outcome in test [8] and in test [9] was inactive.

`C1CC2OC2CC1C1CO1` (stereo not given): the molecule was classed as inactive in [1], in test [2], in test [3], in test [5], in [6] and in [7]. Further, the outcome in test [8] and in test [9] was inactive. Moreover, in test [4], the AC50 was 123 µM (active).

Turning to `CCSC(=O)N(CC)C1CCCCC1`, the molecule was classed as inactive in test [1], in [2], in test [3], in test [4], in test [5] and in test [7]. Further, the outcome in test [8] and in [9] was inactive.

On to `CCOP(=S)(OCC)SCSC(C)(C)C`, for which the molecule was called inactive in [1], in [2], in test [3], in [5], in test [6] and in test [7]. In addition, the outcome in test [8] and in test [9] was inactive.

Consider `Cc1cccc(C)c1N`, for which the call in test [1], in test [2], in test [3], in test [5], in test [6] and in [7] was inactive. Further, the outcome in [8] and in test [9] was inactive.

As for `CN(C)CCO`, the molecule was called inactive in test [1], in test [2], in [3], in test [5], in [6] and in test [7]. Further, the outcome in test [8] and in test [9] was inactive.

Consider `Cc1cc2c3c(c1)C(c1ccccc1)=N[C@@H](NC(=O)c1ccncc1)C(=O)N3CC2`, for which the result in test [1], in [2], in test [3], in test [6], in [7] and in [8] was inactive. Moreover, in test [9], the outcome was inactive. Further, the AC50 in test [5] was 74 µM (active).

Take `Cc1ccc(O)c(C)c1`: the molecule was called inactive in [1], in [2], in test [3], in [5], in test [6] and in test [7]. The result in test [8] and in test [9] was inactive.

Consider `Cc1ccccc1[N+](=O)[O-]`, for which the molecule was classed as inactive in test [1], in [2], in [3], in test [5], in test [6] and in test [7]. Also, the outcome in test [8] and in test [9] was inactive.

`O=NN(c1ccccc1)c1ccccc1`: the molecule was classed as inactive in [1], in test [2], in test [3], in [5], in test [6] and in test [7]. Moreover, the result in [8] and in test [9] was inactive.

In the case of `Sc1ccccc1`, the outcome in test [1], in test [2], in [3], in test [5], in test [7] and in test [8] was inactive. In addition, in [9], the outcome was inactive.

Consider `O=C(NC(=O)c1c(F)cccc1F)Nc1cc(Cl)c(OC(F)(F)C(F)F)c(Cl)c1`, for which the molecule was classed as inactive in test [1], in test [2], in test [3], in test [4], in test [5] and in test [6]. Further, the outcome in test [8] and in test [9] was inactive. Also, in test [7], the concentration at half-maximal activity (AC50) is 1.03 µM (active).
